Data as given in article PMC6522510 (Nature Communications, 2019).

Legend:
Settings in all cases: 72 h, relative to cycloheximide control, log10 luminescence
[1] = tested on: CHRF288-11
[2] = tested on: CMK
[3] = tested on: CMS
[4] = tested on: M07e
[5] = tested on: ML-2
[6] = tested on: MOLM-13
[7] = tested on: MV4-11
[8] = tested on: U937

C[C@]12CC[C@@H]3c4ccc(OC(=O)N(CCCl)CCCl)cc4CC[C@H]3[C@@H]1CC[C@@H]2OP(=O)(O)O [SJ000518944-1, ES[…] SODIUM]
CHRF288-11 %inh [1]: 1.087% | CMK %inh [2]: -3.517% | CMS %inh [3]: -0.5738% | M07e %inh [4]: 1.122% | ML-2 %inh [5]: 0.1396% | MOLM-13 %inh [6]: 1.341% | MV4-11 %inh [7]: 2.919% | U937 %inh [8]: -1.233%
